Measured values published in PubChem BioAssay.
Where “and” joins values, the source holds several entries; their conditions need not be identical. Equal entries are not always repeated. Calls of active or inactive are those of the source.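 The calls were made as follows, unless noted: active = compounds whose cell count with miR-34 switched on is under 0.7 times the count with it off; inactive = the rest.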

Columns and labels:
[1] = sensitizers of A549 cells to miR-34 induction, primary screen, imaging, A549 dox-inducible miR-34, nuclei and caspase counts (AID 1347080); details: A549 miR-34 inducible, Hoechst nuclei count, 48 h; also: test concentration not given here
[2] = survival rescue of mitochondrial mutant cells in low glucose, primary screen, MELAS cybrids, Rieske KO mouse fibroblasts, CellTiter-Glo (AID 1508586;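 active = mean z-score across replicates of 1.96 or higher in either the MELAS or the Rieske mutant cell line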;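 also: test concentration not given here; z relative to plate mean and SD of compound and empty wells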)
[3] = viability rescue of complex I mutant cybrids, primary screen, cell-based, galactose medium, ATP luminescence (AID 1645843;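 active = z-score of at least 1.8 in each of two replicates, scored against plate mean and spread of sample wells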;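 also: positive z means more ATP and so rescue of galactose-driven cybrid death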); details: complex I mutant cybrid cells, 72 h, stronger effect = higher value
[4] = stronger effect = lower value, cell number ratio, induced over uninduced
[5] = measured here: relative caspase fold change +Dox/-Dox
[6] = measured here: total cells with miR-34 induction, stronger effect = lower value
[7] = measured here: total cells without miR-34 induction
[8] = MELAS cybrid survival, CellTiter-Glo 48 h, stronger effect = higher value
[9] = Rieske KO mouse fibroblast survival, CellTiter-Glo 72 h

| SMILES | fold change [1, 4] | fold change [1, 5] | cell count [1, 6] | cell count [1, 7] | z-score [2, 8] | z-score [2, 9] | z-score [3] |
| --- | --- | --- | --- | --- | --- | --- | --- |
| Cc1nsc(NC(=O)N2CCCC(C)(O)C2)n1 (centres undefined) | 0.901 (inactive) | 0.878 | 9190 | 10200 | -0.195 (inactive) | -0.423 | -0.565 (inactive) |
| O=C(c1cccc2nccnc12)N1CCc2[nH]nc(COc3ccccc3)c2C1 | 0.845 (inactive) | 1.54 | 8640 | 10200 | -0.113 (inactive) | -0.39 | -0.45 (inactive) |
| Cc1ccc2c(c1)N(Cc1nc(C(C)(C)C)no1)C(=O)CO2 | 1.19 (inactive) | 0.578 | 6310 | 5280 | -0.543 (inactive) | -0.423 | -0.52 (inactive) |
| O=C(c1ccnc(Cl)c1)N1CCc2[nH]nc(C3CCC3)c2C1 | 0.923 (inactive) | 0.638 | 9170 | 9930 | -0.36 (inactive) | 0.475 | -0.4 (inactive) |
| Cn1nc(C(C)(C)C)cc1NC(=O)Nc1ccc(Cl)cc1 | 0.806 (inactive) | 1.05 | 7030 | 8720 | 1.19 (inactive) | -0.375 | 0.155 (inactive) |
| COc1ccc(OC)c(-c2nc3ccccc3o2)c1 | 0.826 (inactive) | 1.28 | 6950 | 8410 | 0.0538 (inactive) | 0.572 | -0.51 (inactive) |
| CN(C)C(=O)CN(C)C(=O)c1cccc(Nc2ncnc3c2cnn3C)c1 | 0.866 (inactive) | 1.54 | 8650 | 9990 | 0.0352 (inactive) | -0.276 | -0.525 (inactive) |
| O=C1CCCc2occ(C(=O)N3CCc4[nH]nc(Cc5ccccc5)c4C3)c21 | 0.979 (inactive) | 0.441 | 9440 | 9640 | -0.275 (inactive) | -0.284 | -0.515 (inactive) |
| Cc1nnc(NC(=O)NCC(c2ccccc2)c2ccccc2)s1 | 0.837 (inactive) | 0.947 | 7790 | 9310 | 0.623 (inactive) | 1.94 | 1.01 (inactive) |
| O=C(O)CNC(=O)NC1CCCCC1 | 0.908 (inactive) | 0.307 | 9060 | 9970 | 0.384 (inactive) | -0.24 | 0.34 (inactive) |
| COc1cccc(-c2cccc(N)n2)c1F | 0.943 (inactive) | 0.993 | 9590 | 10200 | 0.104 (inactive) | -0.26 | -0.59 (inactive) |
| CC(=O)C=Cc1cn(C)c2ccccc12 | 0.824 (inactive) | 0.579 | 7690 | 9340 | 1.15 (inactive) | 0.123 | 0.49 (inactive) |
| CN=C(NC)NCc1ccccc1 | 0.917 (inactive) | 0.571 | 9010 | 9830 | 0.186 (inactive) | -0.223 | 0.38 (inactive) |
| CCC(C)n1ncn(-c2ccc(N3CCN(c4ccc(OCC5CO[C@](Cn6cncn6)(c6ccc(Cl)cc6Cl)O5)cc4)CC3)cc2)c1=O (some centres undefined) | 0.844 (inactive) and 0.945 (inactive) | 0.375 and 1.03 | 6320 and 8160 | 7490 and 8630 | 0.58 (inactive) and -0.288 (inactive) | -0.239 and 0.0468 | -2.34 (inactive) |
| C=CCn1cc(-c2nc3c([nH]2)c(-c2cccnc2)nn3C)c(C)n1 | 0.874 (inactive) | 0.787 | 8680 | 9940 | -1.29 | 2.45 | -0.47 (inactive) |
| CC(C)c1nc(CN(C)C(=O)NC(C(=O)NC(Cc2ccccc2)CC(O)C(Cc2ccccc2)NC(=O)OCc2cncs2)C(C)C)cs1 (centres undefined) | 0.948 (inactive) and 0.95 (inactive) | 1.44 and 0.946 | 7230 and 6000 | 7630 and 6320 | -0.434 (inactive) | 0.643 | -0.03 (inactive) |
| CN(Cc1noc(C2CCCC2)n1)C(=O)c1nc(=O)[nH]c2ccccc12 | 0.914 (inactive) | 1.01 | 8520 | 9320 | -0.339 (inactive) | 0.124 | -0.525 (inactive) |
| O=c1cc(-c2ccccc2)oc2ccccc12 | 0.858 (inactive) | 0.735 | 7170 | 8370 | 2.28 (active) | 0.116 | 1.36 (inactive) |
| O=C(NCc1ccccn1)c1ccc(Oc2ccccc2)cc1 | 0.933 (inactive) | 0.296 | 8650 | 9270 | 0.509 (inactive) | -0.417 | 0.08 (inactive) |
| O=C(O)CN(CCO)CCO | 0.873 (inactive) | 0.542 | 8460 | 9690 | -0.0565 (inactive) | -0.265 | 0.37 (inactive) |
| CCc1noc(Cn2cnc3sc4c(c3c2=O)CCC(C)C4)n1 (centres undefined) | 0.911 (inactive) | 1.55 | 8510 | 9340 | 0.0666 (inactive) | 0.0902 | -0.515 (inactive) |
| COc1cccc(Cc2noc(-c3nccc4ccccc34)n2)c1 | 0.933 (inactive) | 1.27 | 8090 | 8670 | 0.324 (inactive) | -0.0974 | -0.1 (inactive) |
| OCCCc1cn(C2CCN(c3nn4cnnc4c4ccccc34)CC2)nn1 | 0.902 (inactive) | 1.35 | 8970 | 9940 | 0.105 (inactive) | -0.51 | -0.54 (inactive) |
| COc1cccc2ncn(Cc3nc4ccccc4o3)c(=O)c12 | 0.951 (inactive) | 1.68 | 8290 | 8720 | -0.0437 (inactive) | -0.268 | -0.545 (inactive) |

| SMILES | fold change [1, 4] | fold change [1, 5] | cell count [1, 6] | cell count [1, 7] | z-score [2, 8] | z-score [2, 9] | z-score [3] |
| --- | --- | --- | --- | --- | --- | --- | --- |
| CCOC(=O)c1c(C)nn(-c2ccc(OC)cc2)c1C | 0.895 (inactive) | 0.849 | 7720 | 8620 | 0.662 (inactive) | 0.769 | 0.595 (inactive) |
| CCC1OC(=O)C(C)C(OC2C[C@@](C)(OC)C(O)C(C)O2)C(C)C(OC2OC(C)CC(N(C)C)C2O)[C@](C)(OC)CC(C)C(=O)C(C)C(O)[C@]1(C)O (some centres undefined) | 0.943 (inactive) and 0.989 (inactive) | 1.76 and 0.873 | 9620 and 10500 | 10200 and 10600 | -0.386 (inactive) | 0.552 | -0.175 (inactive) |
| CCC1C(=O)N(C)CCN1C(=O)Nc1nc(C)ns1 (centres undefined) | 1.02 (inactive) | 1.35 | 8670 | 8510 | -0.0427 (inactive) | -0.105 | -0.49 (inactive) |
| C=CCNC(=O)c1cccnc1-c1ccc(OC)c2ncccc12 | 0.914 (inactive) | 1.9 | 9130 | 9990 | -0.163 (inactive) | -0.219 | -0.545 (inactive) |
| Nc1ccc(Sc2ccc(N3C(=O)c4ccc(N)cc4C3=O)cc2)cc1 | 0.816 (inactive) | 1.86 | 8200 | 10000 | 0.874 (inactive) | 0.253 | -0.975 (inactive) |
| CCCc1cn(CC2CCCN(C(=O)c3nc4ncccn4n3)C2)nn1 (centres undefined) | 0.866 (inactive) | 1.31 | 9000 | 10400 | -0.289 (inactive) | -0.243 | -0.51 (inactive) |
| CCOC(=O)c1c(C)n[nH]c1C | 0.871 (inactive) | 0.655 | 8840 | 10200 | 0.691 (inactive) | -0.58 | 0.425 (inactive) |
| COc1ccc(OC)c2c1c(C)cc(=O)n2C | 0.823 (inactive) | 0.693 | 8060 | 9790 | -0.469 (inactive) | 0.131 | -0.615 (inactive) |
| O=c1[nH]c(=O)c2[nH]cnc2[nH]1 | 0.891 (inactive) | 0.584 | 8870 | 9950 | 0.44 (inactive) | -0.148 | -0.02 (inactive) |
| O=C(O)Cc1cc(=O)[nH]c(=O)[nH]1 | 0.898 (inactive) | 0.239 | 8760 | 9760 | 0.622 (inactive) | -0.242 | -0.13 (inactive) |
| CCn1ncc2[nH]c(-c3c(OC(C)C)ccc4ccccc34)nc21 | 0.906 (inactive) | 1.3 | 7700 | 8510 | -0.33 (inactive) | -0.482 | 0.5 (inactive) |
| COc1cccc(OC)c1-c1ccc(C(=O)Nc2cccnc2)o1 | 0.893 (inactive) | 2.2 | 7930 | 8880 | 0.0755 (inactive) | 0.502 | -0.555 (inactive) |
| O=C(O)c1ccc(-c2cc(Cl)ccc2Cl)o1 | 0.874 (inactive) | 0.439 | 8600 | 9840 | -0.277 (inactive) | 0.0393 | 0.44 (inactive) |
| CCOC(=O)c1c(C)nn(-c2ccc(N)cc2)c1C | 0.897 (inactive) | 0.586 | 8580 | 9570 | -0.251 (inactive) | -0.884 | -0.7 (inactive) |
| COc1ccccc1-c1cnn(CC(=O)Nc2cc(C)nn2C)c1 | 0.86 (inactive) | 2.23 | 7820 | 9090 | 0.116 (inactive) | -1.22 | -0.56 (inactive) |
| CN1CCN(Cc2ccc(-c3nc(-c4cccnc4)cc(=O)[nH]3)cc2)CC1 | 0.911 (inactive) | 1.1 | 8750 | 9610 | -0.317 (inactive) | -0.261 | -0.55 (inactive) |
| Cc1nsc(NC(=O)N[C@@H]2CCCC[C@H]2c2ccccc2)n1 | 0.821 (inactive) | 1.15 | 7510 | 9150 | 0.535 (inactive) | -0.546 | 1.12 (inactive) |
| O=C(Nc1n[nH]c(Cc2ccccc2)n1)N1CCN(c2ncncn2)CC1 | 0.914 (inactive) | 1.11 | 9380 | 10300 | 0.379 | 4.03 | 0.44 (inactive) |
| OC(CNCC(O)C1CCc2cc(F)ccc2O1)C1CCc2cc(F)ccc2O1 (centres undefined) | 1.62 (inactive) | 0.335 | 2500 | 1540 | 0.602 | 2.88 | -2.66 (inactive) |
| CC[C@H](C)[C@H](NC(=O)c1nc2ccccc2c(=O)[nH]1)C(=O)OC | 0.844 (inactive) | 2.34 | 7550 | 8940 | 0.166 (inactive) | -0.367 | -0.31 (inactive) |
| CCN(Cc1nccn1C)C(=O)c1cc(-c2cnc(C)nc2)nc2cc(F)ccc12 | 0.881 (inactive) | 1.32 | 8950 | 10200 | -0.0942 (inactive) | -0.488 | -0.2 (inactive) |
| CC(C)(CCl)C(=O)Nc1ccc(C(F)(F)F)cc1 | 0.859 (inactive) | 1.51 | 8340 | 9720 | 0.804 (inactive) | 0.128 | 0.14 (inactive) |
| O=C(O)c1sccc1S(=O)(=O)Nc1ccc(Cl)cc1 | 0.887 (inactive) | 0.469 | 8810 | 9930 | -0.651 (inactive) | -0.438 | 0.48 (inactive) |
